# Measurements reported in PubChem BioAssay (EPA / NIEHS).
# Several values for one entry are separate records, joined by “and”; a condition that tells them apart may be missing. Equal entries are not always repeated. The source holds several records for some structures; these can differ, active in one and inactive in another. Activity calls are given as the source filed them. Rule for the calls: active = hit-call score of the fitted dose curve at least 0.9, where 1 is the maximum; inactive = score below 0.9.
# Target: Heat shock factor protein 1 (Homo sapiens) (UniProt Q00613)
# Experiment: ATG_HSE_CIS: Attagene CIS-FACTORIAL HepG2 Assay for human Heat Shock Transcription Factor 1 (HSE) (AID 2282953)
# Conditions: HepG2 HSE cis-reporter, Attagene RNA transcription; actives raise or lower the signal
# Description: ATG_CIS is a cell-based, multiplexed-readout assay that uses HepG2, a human liver cell line, with measurements taken at 24 hours after chemical dosing in a 24-well plate.ATG_HSE_CIS is one of 52 assay component(s) measured or calculated from the ATG_CIS assay. It is designed to make measurements of mRNA induction, a form of inducible reporter, as detected with fluorescence intensity signals by Reverse transcription polymerase chain reaction (RT-PCR) and Capillary electrophoresis technology.Data from the assay component ATG_HSE_CIS was analyzed into 1 assay endpoint. This assay endpoint, ATG_HSE_CIS, was analyzed with bidirectional fitting relative to DMSO as the negative control and baseline of activity. Using a type of inducible reporter, measures of mRNA for gain or loss-of-signal activity can be used to understand the reporter gene at the transcription factor-level as they relate to the gene HSF1. Furthermore, this assay endpoint can be referred to as a primary readout, because this assay has produced multiple assay endpoints where this one serves a reporter gene function. To generalize the intended target to other relatable targets, this assay endpoint is annotated to the dna binding intended target family, where the subfamily is heat shock protein.
# Human liver HepG2 cells are transiently transfected with multiple reporter transcription units (MRTUs) in 6-well plates using FuGene 6 reagent (Roche; 3 ml FuGene/1 mg DNA). The MRTU constructs are regulated by a cis-regulating element (promoter). […] A major difference between the CIS and TRANS system is that in CIS activities of endogenous TFs are measured, whereas the TRANS assay evaluates changes in activities of exogenous, chimeric NR-Gal4 proteins. […] At the end of 24 hour incubation, total RNA was isolated using TriZol reagent (Invitrogen). The isolated RNA is then reverse-transcribed using oligo(dT) primer and Mo-MLV reverse transcriptase (Invitrogen) with DNAse I (Ambion) treatment for 30 min. The one-tenth of the produced cDNA was amplified by PCR using Taq DNA polymerase (Invitrogen) and two reporter sequence-specific primers. The PCR products were fluorescently labeled by primer extension with 6-arboxyfluorescein (6-FAM) 5'-labeled reporter sequence-specific primer (2 min at 95 C, 20 s at 68 C and 10 min at 72 C) and these products were digested with 5U of HpaI (New England Biolabs) for 2h at 37 C. The fragments were purified using Qiaquick PCR columns (Qiagen), analyzed on an ABI 3130xL genetic analyzer (Applied Biosystems) with peak positions identified by using a set of X-rhodamine (ROX)-labeled MapMarker1000 molecular weight standards (BioVentures). The raw capillary electrophoresis data was processed using Attagraph software (Attagene).
# Sequence of Heat shock factor protein 1 (Homo sapiens) (Q00613 whole entry, looked up): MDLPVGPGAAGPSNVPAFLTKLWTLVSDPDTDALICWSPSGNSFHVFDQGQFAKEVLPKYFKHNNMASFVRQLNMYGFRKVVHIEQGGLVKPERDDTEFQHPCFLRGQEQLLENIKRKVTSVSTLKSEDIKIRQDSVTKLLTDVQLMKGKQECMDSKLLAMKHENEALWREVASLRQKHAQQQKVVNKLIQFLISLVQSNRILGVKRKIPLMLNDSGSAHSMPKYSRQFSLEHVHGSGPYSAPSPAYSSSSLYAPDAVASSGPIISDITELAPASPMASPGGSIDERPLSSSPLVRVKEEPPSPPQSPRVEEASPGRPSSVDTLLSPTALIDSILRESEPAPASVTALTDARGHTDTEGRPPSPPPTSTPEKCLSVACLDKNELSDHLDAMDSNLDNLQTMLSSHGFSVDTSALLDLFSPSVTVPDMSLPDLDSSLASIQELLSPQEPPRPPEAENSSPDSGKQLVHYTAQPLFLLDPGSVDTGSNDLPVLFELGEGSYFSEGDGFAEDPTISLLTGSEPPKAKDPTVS
Compound,outcome,AC50
CC(C)(C)C(O)C(Oc1ccc(Cl)cc1)n1cncn1 (stereo unspecified),inactive,
CCS(=O)(=O)c1cccnc1S(=O)(=O)NC(=O)Nc1nc(OC)cc(OC)n1,inactive,
N#Cc1c(Cl)c(Cl)c(Cl)c(C#N)c1Cl,inactive,
CCOCN(C(=O)CCl)c1c(C)cccc1CC,inactive,
CC1(C)C(C=C(Cl)Cl)C1C(=O)OC(C#N)c1ccc(F)c(Oc2ccccc2)c1 (stereo unspecified),inactive,
COP(=S)(OC)Oc1ccc([N+](=O)[O-])cc1,inactive,
CCC(C)(C)C(=O)OC1=C(c2ccc(Cl)cc2Cl)C(=O)OC12CCCCC2,inactive,
CCc1ccc(C(=O)NN(C(=O)c2cc(C)cc(C)c2)C(C)(C)C)cc1,inactive,
O=C(NC(=O)c1c(F)cccc1F)Nc1ccc(OC(F)(F)C(F)OC(F)(F)F)c(Cl)c1 (stereo unspecified),inactive,
COc1nn(CSP(=S)(OC)OC)c(=O)s1,inactive,
CC(C)OC(=O)Nc1cccc(Cl)c1,inactive,
O=[N+]([O-])c1c(Cl)c(Cl)c(Cl)c(Cl)c1Cl,,80.8 µM (active)
Oc1ccc(Cl)cc1Cc1ccccc1,inactive,17.3 µM (active)
CCCN(CCC)c1c([N+](=O)[O-])cc(C(F)(F)F)cc1[N+](=O)[O-],inactive,
O=C(O)CCCOc1ccc(Cl)cc1Cl,inactive,
CNC(=O)Oc1ccccc1OC(C)C,inactive,
CCCN(CCOc1c(Cl)cc(Cl)cc1Cl)C(=O)n1ccnc1,inactive,2.61 µM (active)
Oc1cc(Cl)ccc1Oc1ccc(Cl)cc1Cl,inactive,17.4 µM (active) and 9.05 µM (active)
COC(=O)c1ccccc1S(=O)(=O)NC(=O)Nc1nc(C)nc(OC)n1,inactive,

Compound,outcome,AC50
Cc1[nH]c(=O)n(C(C)(C)C)c(=O)c1Cl,inactive,
Clc1ccccc1-c1nnc(-c2ccccc2Cl)nn1,inactive,
CNC(=O)/C=C(\C)OP(=O)(OC)OC,inactive,
CC[C@H](C)[C@H]1O[C@]2(C=C[C@@H]1C)C[C@@H]1C[C@@H](C/C=C(\C)[C@@H](O[C@H]3C[C@H](OC)[C@@H](O[C@H]4C[C@H](OC)[C@@H](O)[C@H](C)O4)[C@H](C)O3)[C@@H](C)/C=C/C=C3\CO[C@@H]4[C@H](O)C(C)=C[C@@H](C(=O)O1)[C@]34O)O2 (tested in a mixture with another compound),inactive,
O=[N+]([O-])/N=C1\NCCN1Cc1ccc(Cl)nc1,inactive,
Cc1cc(C)nc(NC(=O)NS(=O)(=O)c2ccccc2C(=O)OC2COC2)n1,,76.2 µM (active)
CC(C)(C)C(O)/C(=C\c1ccc(Cl)cc1Cl)n1cncn1 (stereo unspecified),inactive,
CCN(CC)C(=O)SCc1ccc(Cl)cc1,inactive,
OCCOc1ccccc1,inactive,
[2H]C1([2H])[n+]2ccccc2-c2cccc[n+]2C1([2H])[2H],inactive,
ClC1C(Cl)C(Cl)C(Cl)C(Cl)C1Cl (stereo unspecified),inactive,
COP(=O)(OC)OC=C(Cl)Cl,inactive,
O=S1OCC2C(CO1)C1(Cl)C(Cl)=C(Cl)C2(Cl)C1(Cl)Cl (stereo unspecified),inactive,
CNC(=O)Oc1cccc(N=CN(C)C)c1,inactive,
COP(=S)(OC)Oc1ccc(SC)c(C)c1,inactive,
CNC(=O)CSP(=S)(OC)OC,inactive,
COc1cc(OC)nc(NC(=O)NS(=O)(=O)c2cc(NC=O)ccc2C(=O)N(C)C)n1,inactive,
O=S(=O)(O)C(F)(F)C(F)(F)C(F)(F)C(F)(F)C(F)(F)C(F)(F)C(F)(F)C(F)(F)F,inactive,182 µM (active) and 54.8 µM (active)
